Screens as filed in PubChem.
NALP1 yeast inh: NALP1 inflammasome inhibitors in reconstituted yeast, colorimetric, S. cerevisiae, triplicate retest | AID 2071, 2009 | 0.61% of 280,000 active | S. cerevisiae NALP1/ASC/caspase-1 growth, X-gal OD620, 72 h | inhibition, % at 10 µM; in the data active = inhibition mostly above about 24%, no sharp cut-off; inactive = mostly below about 32%
NLRP3 yeast inh: NALP3 inflammasome inhibitors in reconstituted yeast, primary screen, luminescence, uHTS. Yeast reconstituted NLRP3/ASC/caspase-1, beta-gal luminescence, 24 h. 0.39% of 330,000 active. inhibition, % at 10 µM;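 active = inhibition of 50% or more; inactive = inhibition below 50%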;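 note: plate controls were induced DMSO wells for no effect and uninduced yeast grown without galactose for full effect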
tim23-1 inh: growth inhibitors of tim23-1 mutant yeast, primary screen, luminescence, uHTS | S. cerevisiae tim23-1 growth, BacTiter-Glo luminescence, 24 h | inhibition, % at 20 µM | 1.3% of 330,000 active | AID 463212, 2010;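 active = growth inhibition of the mutant yeast at or above 50%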;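 note: temperature-sensitive mutant grown at 25 °C; plate controls were DMSO-treated mutant yeast for no effect and medium wells lacking yeast for full effect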
SKKanGAS inh: S. pyogenes SKKanGAS growth inhibitors in kanamycin, primary screen, streptokinase expression inhibitor project, SKKanGAS strain, BacTiter-Glo luminescence; 6 h; inhibition, % at 7.5 µM; 1.3% of 300,000 active; AID 1662, 2009;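 active = mean replicate score, as percent of positive control median, at least 50; inconclusive = mean below 50 but one replicate at or above 50; inactive = mean and every replicate below 50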;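 note: strain carries kanamycin resistance gene driven by streptokinase promoter and grows in 40 µg/ml kanamycin; loss of luminescence reflects streptokinase promoter inhibition or plain growth inhibition; 0% = median of DMSO wells and 100% = positive control at its reference dose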
tim10-1 inh: growth inhibitors of tim10-1 mutant yeast, primary screen, luminescence, uHTS; S. cerevisiae tim10-1 ts strain growth, BacTiter-Glo, 24 h; inhibition, % at 20 µM; 2.2% of 330,000 active; AID 463190, 2010;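 active = inhibition of at least 40%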;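 note: mutant grown at 25 °C; 0% = DMSO wells with yeast and 100% = wells holding no yeast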
TIM10 inh: growth inhibitors of isogenic TIM10 control yeast, primary screen, counter-screen for tim10-1 yeast inhibitor project, luminescence, uHTS; S. cerevisiae TIM10 strain growth, BacTiter-Glo luminescence, 24 h; inhibition, % at 10 µM; 1.4% of 330,000 active;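 active = inhibition of 40% or more at the single tested concentration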;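 note: wild-type TIM10 isogenic control strain grown at permissive 25 °C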
tim10-1 conf: growth inhibitors of tim10-1 mutant yeast, confirmation, single concentration, luminescence, S. cerevisiae; AID 463213, 2010; shares compounds with tim10-1 inh; S. cerevisiae tim10-1 ts strain growth, BacTiter-Glo, 24 h; inhibition, % at 20 µM; 56% of 7,400 active;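 active = inhibition of yeast growth at or above a set limit in either of two repeat tests at 20 µM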;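 note: tim10-1 mutant grown at permissive 25 °C to find synthetic lethal compounds; 0% = DMSO yeast wells and 100% = medium wells without yeast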
Numbers without * were called inactive; ? = inconclusive; / = no result given. In the library only some 4.9% were active in any assay of this set; here they are far more common.

SMILES	NALP1 yeast inh	NLRP3 yeast inh	tim23-1 inh	SKKanGAS inh	tim10-1 inh	TIM10 inh	tim10-1 conf
COc1cc(C(C)=O)ccc1OCC(=O)OC(C)C(=O)c1ccc(F)cc1 (stereo not given)	/	4	-5	/	-11	-7	/
Cc1nc(-c2ccc(S(=O)(=O)Nc3ccccc3C)cc2)co1	14	-8	36	-9	28	13	/
c1ccc(-c2ccccc2-c2nc(-c3cccnc3)no2)cc1	-5	11	-3	32	45*	1	13
CN(/N=C/c1ccccc1Cl)c1ncc(Cl)cc1C(F)(F)F	17	11	9	9	14	1	/
COc1cc(/C=C2/NC(=O)NC2=O)ccc1OCC(=O)Nc1ccc(F)cc1	8	-15	3	-14	7	5	/
CC1CCc2c(sc(N)c2C(N)=O)C1 (stereo not given)	/	5	17	0	41*	1	25
CCOc1ccc(NCc2cccn2-c2nnc(N3CCC(C(=O)NCCCN4CC(C)CC(C)C4)CC3)s2)cc1 (stereo not given)	-5	12	3	-3	17	-3	/
N#Cc1cccc(S(=O)(=O)N2CCN(c3ccnc4cc(Cl)ccc34)CC2)c1	16	-3	28	1	22	15	/
CCOC(=O)N1CCN(C(=O)c2ccc(NS(=O)(=O)c3ccc4[nH]c(=O)[nH]c4c3)cc2)CC1	/	10	1	10	-7	-8	/
Cc1ccc(NC(=O)c2sc3ncnc(N4CCN(c5ccccn5)CC4)c3c2C)c(C)c1	15	7	34	-5	48*	13	24
Cc1ccc(S(=O)(=O)N2CCC(C(=O)OCC(=O)N(C)C3CCCCC3)CC2)cc1C	/	14	17	-18	16	7	/
CC1CN(C(=O)NCc2ccccc2)c2cc(Cl)ccc2O1 (stereo not given)	20	9	18	4	30	22	/
N#CCCOC1(C#CCN2CCCC2)CCCCC1	20	11	6	1	10	-9	/
Cc1noc(C)c1CSCC(=O)Nc1nc(-c2ccc(F)c(F)c2)cs1	/	22	25	-6	40*	36	29
Cc1ccc(C(=O)Nc2ccc(C(=O)N3CCCCC3C)cc2)cc1 (stereo not given)	-21	-2	22	-4	47*	13	26
CC1C(=O)C(C)C(c2ccc(Br)cc2)NC1c1ccc(Br)cc1 (stereo not given)	-11	5	45	13	48*	9	12
N#Cc1sc2nc(-c3cccs3)cc(-c3ccc(Cl)cc3)c2c1N	-10	3	3	16	17	10	/
CC1CCCN(S(=O)(=O)c2ccc(C(=O)Nc3nnc(-c4ccccc4Cl)o3)cc2)C1 (stereo not given)	25	-10	-5	97*	42*	22	7
COc1cccc(Cn2cc(-c3cccc(C(F)(F)F)c3)nn2)c1	-50	8	-10	7	42*	-1	23
CNc1sc(C(=O)c2ccc(F)cc2)c(N)c1-c1nc2ccccc2s1	0	38	42	-9	41*	35	23
CCC(=O)Nc1nnc(-c2ccco2)o1	-3	15	-6	2	-16	-8	/
O=C(COc1ccc(Cl)cc1Cl)N/N=C/c1ccc[nH]1	11	20	32	-1	44*	2	-2
Cc1cc(NCCC(C)C)n2nc(C)c(-c3ccccc3)c2n1	3	-12	28	-4	45*	14	26
CN(C)c1ccc(-n2cc3c(=O)n(C)c(=O)n(C)c3c2)cc1	-9	32	21	22	25	8	/
COc1ccc(-c2cc(C3CC3)nc3sc(C#N)c(N)c23)cc1	31	28	47	29	44*	35	57*
Cc1cc(C)c(C#N)c(SCC(=O)c2cccs2)n1	11	24	28	17	44*	9	27
